Assay results as given in PMC12864922, “TDP-43 directly inhibits mRNA accumulation in neurites through modulation of mRNA stability”.
Whole data set: some 9,900 sequences, median “r (bound/input frequency ratio)” near 0.7, cut for the highest 2% near 6.5. Only a selection was taken, and the highest values are over-represented in it overall.

B1: ENSMUSG00000058297.31|Spock2 (ssRNA)
RNA: GGGAGUUCUACAGUCCGACGAUCGCUUCGAUAUCCGCAUGCUAACUUAGCAAAUGGAUCCGGAAGUCAGUGCGGAGGACCCUGGCUCCAGUGGGGGAGGACUGGGGAGUGUGGCUUGUGUGUAUGUGUGAUAUGAGAUGUGUGUGUAUGAUGUGAGAUGUGAGUGUGUGAUGUGAGAUGUGUGUAUGUGAGAUGUGUGUGUGUGUGUGUGUGUGUGUGAUGUGAGUCACCCAAAGGUCCCUAUGUUAUUGAUUUUCAAAUGCACACUUUCACACACAAGGAUACACUAACAGACCAAAAUCAACUCUUGCGGUCGCACUAGUGUGGAAUUCUCGGGUGUCAAGG
B2: ENSMUSG00000031028.17|Tub|206:210 (ssRNA)
RNA: GGGAGUUCUACAGUCCGACGAUCGCUUCGAUAUCCGCAUGCUACUCUGUCCAGCUUUGACAGCAAGCUGGCCUGCGAGUAGAGGCCCCCCACUGCCUUUAGGUGGCCCAGUCCGGAGUGGAGCUUGCCUGCCUGCCAAGACAGCCCUGCCUACCCUCUGUUCAUAGGCCCUCUAUGGGCUUUCUGGCCUUACCAACCAGAGACUGGCUGCUCUGCCUCUGCUGCUGAAGCAGGGGGGACAGCAAAUGGCAUACACAGGAGAAGAAUAUUUCUGUGCCCCAAGGUCAACACACAUGCCCAGUCCCUCUUGCGGUCGCACUAGUGUGGAAUUCUCGGGUGUCAAGG
B3: ENSMUSG00000031028.285|Tub (ssRNA)
RNA: GGGAGUUCUACAGUCCGACGAUCGCUUCGAUAUCCGCAUGCUAUGCAGGUAAGGAGGCUGGAUUGAUGUAAAUGGAAGUAGUACUUUAAGAAAGCUCUAGAUUUCCCAGGUUGGACACUCGACGAAAGGCACACCUGCUGCAGCAGGUUCUGACACACCUGAGCCAUACAUUGCCAUCAGAGAACCCUCAGCGAGGUAGCCUUUGUUUACAGUCUAGUUUCUAGAGGGCAGUAGGACUUCCAUGCUGGGGCUGGCCUAUCUCCUGAUGAAAGAUUACAGUGCCAUCUCCUUCCCAUAGUUCUGCUCUUGCGGUCGCACUAGUGUGGAAUUCUCGGGUGUCAAGG
B4: ENSMUSG00000061578.738|Ksr2 (ssRNA)
RNA: GGGAGUUCUACAGUCCGACGAUCGCUUCGAUAUCCGCAUGCUAUUGUCUAAGGCUGUGGGUUUUAAAUACCUGCUGCAGGCCUCCCAUCUCUGGCUCUUUGUUUCCACUCUGGCCCAAGUUUGAGUCUCCAUAUGGGCCCUUCCUGUCCUCAUGCCCUGCCUGUCUUCAUUCCACCCAUCCACCCUCCUAAGGAUUGGUCUUGUUCCGAGAGUGAUCCUGGUAACGCCAAGCCUCCCUCUGCCCCUGUGUUGGCUUCUGUGACGGACUACCACACACCAAGAGGUUUUUCACAGUGAAGAUGUCUCUUGCGGUCGCACUAGUGUGGAAUUCUCGGGUGUCAAGG
B5: ENSMUSG00000061578.1348|Ksr2 (ssRNA)
RNA: GGGAGUUCUACAGUCCGACGAUCGCUUCGAUAUCCGCAUGCUACUCUUCCUCCUGUCCCACAGCCCCCAGGUCAGAGCCAAGCGCAUCAUCUGCAGCACACAUGUCUGUCUCCACAGGCAAGCAACCUUGCCAAGGCAGGCCAGACAGGACAGCCCAGCUUCCCACUCCAGACAUGUUGUUCUUACAUCUCUGACCCAGUGAUCUUUCUAGGGGUCUGUCACAUGUCCCAACAGGUGGACAGCUCUCCAAGUCACCAACCUGAGGAAAAUAUCCCUCCUUGUAAAAAGGCUUUCUCUUUGUAACUCUUGCGGUCGCACUAGUGUGGAAUUCUCGGGUGUCAAGG
B6: ENSMUSG00000029028.239|Lrrc47 (ssRNA)
RNA: GGGAGUUCUACAGUCCGACGAUCGCUUCGAUAUCCGCAUGCUAGUGCGAGAGCCGUUAGCUGUCAGAACUAGUGAAGCUCCAGGCUCCUCGUGGCAGACCCUGGACAACGCUGGUAGCUGUUCUCCAUGAGACACGGCUGCUCACAGGUCCCUUUGAGUGGCUGUGGCAAGUACUCACCUACUAAGUGUUUAGGGUGGAGCUAUCCUGUGCUCACCCUGUCUCCCCCCAGUUCCUGCUGUUCCCUCCAGCCCAGCCCAGCCCAGGUGUGAGAUUCAUUGAGAUUUUUGAAACUGUUUUUACAGCUCUUGCGGUCGCACUAGUGUGGAAUUCUCGGGUGUCAAGG
B7: ENSMUSG00000029028.154|Lrrc47 (ssRNA)
RNA: GGGAGUUCUACAGUCCGACGAUCGCUUCGAUAUCCGCAUGCUAGCUUGUUUCCAGGCACCGUGCUGCCGCCAUGCUCCCAGGGCAGCAUCUGCCUUCCACGGCUGUGCUUGGAACUGUAGUGCUGGUCGUUGUUGGCACAUCUGCGCCUUGGCCAAGGAAGUUAUCUAUGUCCGUGUAGUCCUUUGUAGUCAGACAGAUGCUUCGUGGACUGUGCCUCACACAUGGCCCUGCAGGCUCCAUGUCAGCGUGUCCCACUAUUCAUGUCCCAUCUCUGUGCAUCCUGACUGCGCACAUCCCAUCUCCUCUUGCGGUCGCACUAGUGUGGAAUUCUCGGGUGUCAAGG
B8: ENSMUSG00000061578.113|Ksr2|98:102;184:189;252:256 (ssRNA)
RNA: GGGAGUUCUACAGUCCGACGAUCGCUUCGAUAUCCGCAUGCUACUCCCAUUUUGUAAGAACACUGUUCUAACUCACCUCAUGCCCACGCUACCCUGGGCAACUGGAGAACACCAUAGCGUUUCAGCUGAUGUGACAUUUGCACACACCUUUACCAGUUCACCAUCAUUCAUGGCUUCCCCCAAAGUCCCGAGUCCUGAGAACCGGGGCUGUGGCAAGAGAGUUCUGCACACAUCUCUCUGUGGGGCUAGCAAUGCCGGGGUUAAGUUCUCCCUCGGUGAUGGAGACGGUCCUGGCAUACCAUGCUCUUGCGGUCGCACUAGUGUGGAAUUCUCGGGUGUCAAGG
B9: ENSMUSG00000034801.54|Sos2 (ssRNA)
RNA: GGGAGUUCUACAGUCCGACGAUCGCUUCGAUAUCCGCAUGCUAUCAAUGACCUUGGCCAUAUGUAGUCAUUGACACUGGAAUAGUAUUUGUAAAGGUUUUUAAUUUAUUCAAAAAGACAUAGUAUUUUAGUACUUUUUACAGAAAUGCUACUGAUUAAAUAAGCUCUUAAGAAUUAGUAAACUUGUUGGAUGGCAGUGGCCCACAGCUGUAAUCCCAGCACCCUGGUUGCAGGGGCAGGUGGGCUUCAGGGUUUGAGAGCAGCCUGGUCUACAGAGCAAGUCCCAGGACAGCCAGGGCUACACCUCUUGCGGUCGCACUAGUGUGGAAUUCUCGGGUGUCAAGG
B10: ENSMUSG00000090935.235|Synj2bp (ssRNA)
RNA: GGGAGUUCUACAGUCCGACGAUCGCUUCGAUAUCCGCAUGCUAGGGGACUAGGGGAUCAUAUUCCCUCAUAUAUAAUCAAGACUCAUAUUGAAAAAUGAGUUCUGGAUUGUAAAGAGAACUUACUUUUUCCACUUGCCUGUAAGUCUUUGUCCACAAGUUAAAAACAUACACAGUGCUAAGGAAUGAUCAUAACUGAAACAUUUCAAGAACUAUUAGCAGAGCAUGUAUAUUGAGGAUGGGGAAGUUAGCUUUAAAAGAGAAUGCUCAGUCAGUGACAUUAGGAAAAUAAUGACUGAAGCAAUCUCUUGCGGUCGCACUAGUGUGGAAUUCUCGGGUGUCAAGG

molecular target: TDP-43 (Homo sapiens, UniProt Q13148 1-414); assay: RNA Bind-n-Seq with designed 260-mer pool; 25 mM Tris-HCl, 150 mM KCl, 3 mM MgCl2, BSA (printed 500 mg/mL), 20 units/mL SUPERase IN; pH not stated; 500 nM RNA pool, 1 h, 4 C; TDP-43 5, 50, 500 nM; high values mean tight binding; conditions: protein: recombinant; tags: SBP (GST cleaved off with PreScission; pGEX-GST-SBP)
Summary of the method: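 An in vitro-transcribed pool of 260-nt 3′ UTR oligos (500 nM) was incubated for 1 h at 4 °C with recombinant SBP-tagged TDP-43 at 5, 50 or 500 nM held on streptavidin beads. The buffer contained 25 mM Tris-HCl, 150 mM KCl, 3 mM MgCl2, BSA and SUPERase IN. Biotin-eluted bound RNA was sequenced, and binding, R, is each oligo's normalized read abundance in the bound sample over that in input.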

TDP-43, sequence (Q13148 whole entry): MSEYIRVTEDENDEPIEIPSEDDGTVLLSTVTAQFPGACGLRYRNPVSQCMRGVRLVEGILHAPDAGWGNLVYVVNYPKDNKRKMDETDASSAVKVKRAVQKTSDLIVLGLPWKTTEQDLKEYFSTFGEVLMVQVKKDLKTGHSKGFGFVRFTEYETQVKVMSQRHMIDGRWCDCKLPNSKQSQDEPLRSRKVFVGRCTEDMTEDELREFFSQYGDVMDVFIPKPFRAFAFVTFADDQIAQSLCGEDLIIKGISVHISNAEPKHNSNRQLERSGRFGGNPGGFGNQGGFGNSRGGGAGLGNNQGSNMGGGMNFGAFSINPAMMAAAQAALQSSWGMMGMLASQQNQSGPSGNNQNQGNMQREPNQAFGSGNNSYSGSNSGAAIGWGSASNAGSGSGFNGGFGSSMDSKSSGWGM

Binder | binding signal
B1 | 8.63 R (bound/input frequency ratio)
B2 | 0.458 R (bound/input frequency ratio)
B3 | 0.881 R (bound/input frequency ratio)
B4 | 1.57 R (bound/input frequency ratio)
B5 | 0.533 R (bound/input frequency ratio)
B6 | 0.716 R (bound/input frequency ratio)
B7 | 1.62 R (bound/input frequency ratio)
B8 | 0.484 R (bound/input frequency ratio)
B9 | 0.356 R (bound/input frequency ratio)
B10 | 0.157 R (bound/input frequency ratio)
